Screening data (PubChem BioAssay)
FEN1 inhibitor – blocks human flap endonuclease 1. hit rate 0.35% among 390,000. Recombinant FEN1 flap cleavage, fluorescence, 15 min. Potency, µM (doses to about 114 µM), without a hit: at the top dose activity change, negative = inhibition, hits mostly inhibitors. AID 588795. P39748; further: on the % scale 0 is the no-effect control and ±100 the full control effect; nearly all actives have a fitted effect of over 65% in size
Target sequence (P39748 whole entry, looked up): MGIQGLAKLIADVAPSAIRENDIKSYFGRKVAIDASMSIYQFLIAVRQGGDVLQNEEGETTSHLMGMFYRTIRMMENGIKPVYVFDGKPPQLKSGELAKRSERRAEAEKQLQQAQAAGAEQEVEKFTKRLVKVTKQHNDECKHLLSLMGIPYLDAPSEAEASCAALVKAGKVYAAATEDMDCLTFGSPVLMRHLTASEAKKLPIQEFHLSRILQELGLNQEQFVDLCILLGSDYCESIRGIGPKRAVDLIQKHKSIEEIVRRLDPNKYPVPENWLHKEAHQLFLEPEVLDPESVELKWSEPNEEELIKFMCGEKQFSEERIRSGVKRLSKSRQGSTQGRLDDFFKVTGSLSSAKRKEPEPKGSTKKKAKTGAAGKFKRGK
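In this screen, 50 nM flap DNA substrate was added to 10 nM FEN1 pretreated with compound for 15 min at room temperature; cleavage was followed with reads at 0 and 15 min, and Hill fitting gave concentration–response parameters.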
Pol iota inh – inhibitors of human DNA polymerase iota; Q9UNA4; Pol iota fluorescent replication assay, 10 min; Potency, µM (series often up to 115 µM), for the others: at the highest dose activity, negative = inhibition, hits mostly inhibitors; hit rate 1% among 390,000; AID 588590
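Fluorescent replication assay read twice, at 0 min and 10 min after adding 50 nM (final) substrate. Enzyme (10 nM) and compounds were first incubated 15 min at room temperature; enzyme-free buffer wells were negative controls.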
POLH inh – DNA polymerase eta (human) inhibition | Q9Y253 | recombinant Pol eta, fluorescent DNA replication assay | Potency, µM (doses to about 114 µM), inactives show top-dose activity change, negative = inhibition, hits mostly inhibitors | hit rate 1.2% among 390,000; further: on the % scale 0 is the no-effect control and ±100 the full control effect
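Fluorescent replication assay: 50 nM final substrate added after a 15 min room-temperature compound preincubation with 10 nM enzyme. Signal taken at 0 min and again at 10 min.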
WRN helicase inh – inhibitors of human WRN helicase | Q14191 | WRN helicase unwinding, fluorescent forked duplex, kinetic | Potency, µM (doses to about 114 µM), for inactives: at the highest dose activity change, negative = inhibition, usual class: inhibitors | hit rate 0.46% among 360,000 | AID 651768; further: on the % scale 0 is the no-effect control and ±100 the full control effect; nearly all actives have a fitted effect of over 55% in size
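Screening of the MLSMR collection measured strand separation of a quenched forked DNA duplex (100 nM) by 20 nM WRN with 2 mM ATP, all final. Compounds were preincubated with enzyme 15 min at room temperature.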
POLK inh – blocks human DNA polymerase kappa activity. Q9UBT6. purified Pol kappa, fluorescent DNA synthesis assay, 10 min. Potency, µM (top dose mostly 107 µM), for the others: top-dose activity, negative = inhibition, most hits filed as inhibitors. hit rate 0.53% among 400,000; further: on the % scale 0 is the no-effect control and ±100 the full control effect
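Here, compound and 10 nM enzyme are combined for 15 min at room temperature; adding 50 nM substrate (final) starts DNA synthesis, tracked by fluorescence at 0 and 10 min against buffer-only wells.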
Pol beta inh – inhibitors of human DNA polymerase beta; P06746; Pol beta primer extension/strand displacement, fluorescence kinetic; Potency, µM (highest dose often 114 µM), for inactives: at the top dose activity change, negative = inhibition, usual class: inhibitors; hit rate 1.3% among 340,000; AID 485314; further: on the % scale 0 is the no-effect control and ±100 the full control effect
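Homogeneous kinetic assay of primer extension and strand displacement by 10 nM Pol beta, preincubated 15 min at room temperature with compound before 50 nM substrate (final) was added. Read at 0 and 10 min; four-parameter Hill fit.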
* = called active by the depositor; ? = inconclusive; / = no result given; [ ] = dose if it differs, or a comment. Sampled rows, rich in hits. Any-hit rate of the full collection: about 2.4%. The call rests on the fitted dose curve; in most records, active means well fitted curve in the direction sought with a large enough effect; inconclusive means small, poorly fitted or top-dose-only effect, or another doubt; inactive means no such curve, though single readings can be large; an effect the other way counts as inactive or inconclusive. Potency means the concentration at half of the fitted maximal effect.

SMILES | FEN1 inhibitor | Pol iota inh | POLH inh | WRN helicase inh | POLK inh | Pol beta inh
CCCCn1c(=O)[nH]c(=O)c2c1nc(Cn1ncc(Cl)c(Cl)c1=O)n2CCC | -1% | 25µM* | 56µM* | -23% | -8% | 50µM*
O=C1c2ccccc2C(=O)c2[nH]c(=O)[nH]c21 | ? | 14µM* | 32µM* | -15%[11.6 µM] | ? | 50µM*
CC1CC=CC2C1C(=O)N(Cc1ccccc1)C2c1ccc(C(F)(F)F)cc1 (stereo not given) | -3% | -15% | / | / | 3% | /
Cc1cc(C)c(C#N)c(N2CCN(c3ccccc3F)CC2)n1 | -5% | -1% | -13% | 0% | -5% | 17%
Cc1ccc(-n2c(SCc3cc(=O)n4ccsc4n3)nnc2-c2cccnc2)c(C)c1 | 0% | ? | 4% | -9%[57.1 µM] | -9% | 18µM*
CCC1CCCCN1C(=O)CSc1nc(-c2ccc(OC)cc2)cc(C(F)(F)F)n1 (stereo not given) | 1% | -12% | -26% | / | -9% | 4%
COc1ccc(CCNC(=O)c2ccc(Cn3c(=O)c4ccccc4n(Cc4cccc(F)c4)c3=O)cc2)cc1OC | -1% | ? | -6% | / | 0% | ?
O=c1c(-c2ccc(Cl)cc2)nc2cnc(N3CCNCC3)nc2n1CCc1ccccc1 | / | / | / | / | -3%[60.1 µM] | /
COc1ccc(OC)c(NC(=O)CN2C(=O)COc3ccc(S(=O)(=O)NC4CCCC4)cc32)c1 | -15% | -1% | -26% | / | -11%[60.1 µM] | 21%
CC1=NNC(=O)C1Oc1ccccc1 (stereo not given) | 1% | 25µM* | -8% | 2% | -9% | -2%
N#C/C(=C\c1ccc(N2CCOCC2)o1)c1nc2ccccc2[nH]1 | ? | -13% | ? | 50µM* | ? | ?
COc1ccc(/C=C2\SC(=O)N(CCc3nnc(N)s3)C2=O)cc1 | 2% | 20µM* | 45µM* | -28%[57.1 µM] | ? | ?
Cc1ccc(C2CC(=O)Oc3cc4c(cc32)OCO4)cc1 (stereo not given) | / | / | / | / | 45µM* | /
Cc1ccc(O)c(C(=O)c2cc(C#N)c(=O)n(-c3c(C)n(C)n(-c4ccccc4)c3=O)c2)c1 | 1% | -11% | -1% | -16% | -21% | 5%
COc1ccc(-c2coc3ccc(OC4OC(COC(C)=O)C(OC(C)=O)C(OC(C)=O)C4OC(C)=O)c(OC(C)=O)c3c2=O)cc1 (stereo not given) | / | / | / | / | -9%[19.4 µM] | /
O=C(N/N=C/c1ccoc1)c1ccccc1 | -6% | ? | ? | -20% | -38% | 20µM*
C/C(=N\Nc1cccc(C(F)(F)F)c1)c1ccc(O)cc1 | -13% | 105% | -15% | -1% | 0% | -16%
O=C(Nc1cccc2ccccc12)c1ccc([N+](=O)[O-])o1 | -2% | ? | 15% | 8% | 2% | 3%
O=C(CSc1oc(-c2ccco2)nc1S(=O)(=O)c1ccc(Cl)cc1)c1ccc(Cl)cc1 | -19% | ? | -3% | / | 50µM* | 1%
O=C(NCCO)c1ccc2c3n(nc2c1)-c1ccc(Cl)cc1CO3 | -9% | 6% | -14% | -4% | -3% | 7%
O=C(NCc1ccco1)/C(=C\c1ccco1)NC(=O)c1cccs1 | 1% | 71% | -21% | 5% | -13% | 22µM*
CC(C)(C)N1C(=O)Cc2c1nc(N)c1c(N)nc(N3CCCCC3CO)c(C#N)c21 (stereo not given) | -3% | 20µM* | ? | ? | -10% | 0%
Cc1ccc2c(c1)sc[n+]2Cc1ccccc1 | -8% | 45µM* | -10% | 2%[11.6 µM] | -13% | 22%
O=C(/C=C/c1ccc(O)cc1)c1ccc(NC2=C(N3CCCCC3)C(=O)c3ccccc3C2=O)cc1 | -5% | 28µM* | ? | -35% | -11% | ?
O=C(Cn1c(=O)n(Cc2ccco2)c(=O)c2c3c(sc21)CCCC3)Nc1ccccc1 | 7% | ? | -14% | -15% | -8% | 2%
SMILES | FEN1 inhibitor | Pol iota inh | POLH inh | WRN helicase inh | POLK inh | Pol beta inh
CC(=O)c1ccc(NC(=O)CSc2nnc(-c3ccco3)c(-c3ccco3)n2)cc1 | 32µM* | ? | 22µM* | 32µM* | 14µM* | 20µM*
CCOc1ccc(C2Nc3cccc4cccc(c34)N2)cc1OC | 10% | ? | ? | -10% | 1% | -18%
O=S1(=O)c2ccccc2N(Cc2cccc(C(F)(F)F)c2)c2ccccc21 | -8% | 8% | -19% | / | 1% | 0%
CC(=O)N1c2ccc(S(=O)(=O)NCC3CCC(C(=O)N4CCC(C)CC4)CC3)cc2CC1C (stereo not given) | -9% | 79µM* | -14% | 2% | -14% | 23%
Cc1ccc(S(=O)(=O)NC(=O)c2cc(C)n(-c3cc(S(=O)(=O)N4CCOCC4)ccc3N3CCCC3)c2C)cc1 | 4% | ? | 89µM* | -11% | -25% | ?
O=C(O)COc1cccc(/C=C2/SC(=S)N(Cc3ccccc3)C2=O)c1 | -13% | ? | 79µM* | ? | -42% | ?
CSc1cccc(NC(=O)CN(Cc2ccc(Cl)cc2)S(C)(=O)=O)c1 | -22% | 89µM* | -3% | -16%[57.1 µM] | -10% | -4%
CCc1ccc(NC(=O)CN(c2ccccc2)S(=O)(=O)N(C)C)cc1 | 0% | ? | ? | -29% | -5% | ?
Cc1cc(C(=O)C(=O)Nc2nncs2)c(C)n1-c1ccc(Cl)cc1 | 7% | -25% | ? | / | -18% | ?
CCN(CC)S(=O)(=O)c1ccc(N2CCOCC2)c(NC(=O)c2cccc3ccccc23)c1 | -6% | 71% | -9% | -9% | -13% | 12%
Cc1ccc(NC(=O)CCCn2c3ccccc3c(=O)c3cc(C)ccc32)c(Br)c1 | -23% | 9% | -24% | / | -7% | ?
CC(=O)c1cc(-c2ccccc2)n(CCC(=O)Nc2ccc(C(C)C)cc2)c1C | -8% | -11% | -25% | / | -8%[60.1 µM] | -17%
O=C(C[N+]1(CC(O)c2ccccc2)CCOCC1)c1ccccc1 (stereo not given) | 19% | 6% | / | / | -8% | /
CC(C)CCN1C(=O)c2ccc(C(=O)Nc3cc(C(=O)O)cc(C(=O)O)c3)cc2C1=O | 5% | 129% | -20% | -7% | 4% | -2%
CC(C)CC(=O)Nc1c(C(=O)N2CCN(c3ccccc3F)CC2)oc2ccccc12 | -19% | 12% | -22% | / | 1% | -9%
CC1CCCCC1NS(=O)(=O)c1ccc(S(=O)(=O)NCc2ccncc2)cc1 (stereo not given) | -1% | ? | -9% | -22% | 0% | 71µM*
COc1ccccc1NC(=O)CSc1nnc(-c2nonc2NC(C)=O)n1-c1ccccc1 | 10% | 24% | -11% | / | -4% | 4%
Cc1cc(C)c2c(N)c(C(=O)Nc3nccs3)sc2n1 | -19% | 5% | ? | -33% | -21% | 40µM*
CCC(=O)OC1(C)C(=O)C=C2C=C(c3ccsc3)OC=C2C1=O (stereo not given) | 40µM* | 18µM* | 50µM* | ? | 50µM* | 50µM*
Cc1ccc2nc3c(c(C(=O)O)c2c1)CCC3 | ? | ? | 32µM* | -10%[57.1 µM] | -43% | 45µM*
O=C1C=CC(O)(c2cc(=O)c3c(O)cc(O)cc3o2)C=C1 | -10% | 6.3µM* | ? | -13%[11.6 µM] | -8% | 14%
